Source: PubChem BioAssay AID504803 (The Scripps Research Institute Molecular Screening Center, 2011)
In all, about 340,000 compounds went through this assay and about 1,700 (0.5%) were called active. The list comes from a sample in which actives are over-represented; it also holds similar structures and randomly drawn compounds. A number with no mark means an inactive call. Cut-off read from the data, not from the text of the source: active = inhibition above about 36%; inactive = the rest.

Each molecule was assayed against Serine protease HTRA1 (Homo sapiens) (UniProt Q92743) (assay: HTRA1 serine protease inhibitors, primary screen, biochemical, fluorescence polarization, HTS (AID 504803;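 note: 0% = enzyme with DMSO and 100% = wells lacking enzyme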)). Settings: recombinant HTRA1, FP-rhodamine activity-based probe, at 5.96 µM, hits give high values.
Serine protease HTRA1 (Homo sapiens), sequence (Q92743 whole entry, looked up): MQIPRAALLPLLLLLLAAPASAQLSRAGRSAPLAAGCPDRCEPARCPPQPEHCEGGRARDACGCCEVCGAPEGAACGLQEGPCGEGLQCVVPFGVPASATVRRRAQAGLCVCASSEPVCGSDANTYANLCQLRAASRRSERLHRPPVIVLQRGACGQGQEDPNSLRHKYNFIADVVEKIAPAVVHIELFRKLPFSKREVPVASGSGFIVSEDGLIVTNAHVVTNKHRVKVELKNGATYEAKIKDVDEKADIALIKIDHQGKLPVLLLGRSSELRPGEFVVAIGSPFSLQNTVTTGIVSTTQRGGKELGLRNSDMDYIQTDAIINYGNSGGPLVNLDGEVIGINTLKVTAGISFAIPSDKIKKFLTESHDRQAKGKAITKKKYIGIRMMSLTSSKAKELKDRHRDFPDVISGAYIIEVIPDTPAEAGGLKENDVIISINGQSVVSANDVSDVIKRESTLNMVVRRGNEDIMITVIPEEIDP

Q: Which inhibition does the source give for `Cc1ccn2c(-c3csc(Nc4ccc(C(=O)O)cc4)n3)c(C)nc2c1` here?
A: Its inhibition is -2.27%.

Q: With `CCN(CC)S(=O)(=O)c1ccc(N2CCOCC2)c(NC(=O)C2COc3ccccc3O2)c1` (centres undefined) as the molecule, how does the inhibition read?
A: Its inhibition is -9.82%.

Q: Which inhibition does the source give for `O=C(OCc1ccccc1)N1CCC2CC1c1cc(N3CCN(S(=O)(=O)c4cc(Cl)cc(Cl)c4)CC3)ccc12` (centres undefined) here?
A: Its inhibition is -4.06%.

Q: Which inhibition does the source give for `c1ccc(CSc2nnc(-c3ccco3)c(-c3ccco3)n2)cc1` here?
A: Its inhibition is 42.8% (active).

Q: With `CC1=C(C(=O)N2CCOCC2)CC(CC(=O)NCc2ccco2)C(=O)N1Cc1ccc(F)cc1` (centres undefined) as the molecule, how does the inhibition read?
A: Its inhibition is 4.18%.

Q: `c1ccc(Cn2nnc3c(NCC4CC4)ncnc32)cc1` was tested. Which inhibition did it give?
A: The inhibition was -4.95%.

Q: Which inhibition does the source give for `CCOc1c2ccc(C(=O)NCc3ccc(OC(F)(F)F)cc3)cc2nn1C` here?
A: Its inhibition is -3.97%.

Q: How did the inhibition turn out when `Nc1cc(C(=O)N2CCN(c3ccccc3Cl)CC2)ccc1N1CC2CC(C1)c1cccc(=O)n1C2` (centres undefined) was run?
A: Its inhibition is 2.36%.

Q: With `COc1ccc(CNC(=O)/C(C#N)=C/c2cccc(OC)c2OC)cc1` as the molecule, how does the inhibition read?
A: The inhibition was -5.58%.

Q: Which inhibition does the source give for `CCOC(=O)C[C@H]1c2ccc(C(F)(F)F)cc2S(=O)(=O)N1c1ccccc1` here?
A: The inhibition was -13.4%.

Q: With `O=C1NC(Cc2ccccc2)c2nc3ccc(Br)cc3c(=O)n2-c2cc3ccccc3cc21` (centres undefined) as the molecule, how does the inhibition read?
A: The inhibition was -54.3%.

Q: How did the inhibition turn out when `O=C(N/N=C\c1cccnc1)c1cc(-c2ccccc2)nc2c(Cl)cccc12` was run?
A: The inhibition was -44%.

Q: For `Oc1c(CN2CCCC2)cc(COCc2ccccc2)c2cccnc12`, which inhibition is on record?
A: Its inhibition is 49.2% (active).

Q: `CCOc1ccc(CCN2C(=O)c3cccnc3C2=O)cc1OCC` was tested. Which inhibition did it give?
A: Its inhibition is -1.21%.

Q: `COc1ccc(N)cc1NC(=O)CN1CCOCC1` was tested. Which inhibition did it give?
A: Its inhibition is -3.64%.

Q: For `O=C(CN1CCN(S(=O)(=O)c2cc(Cl)ccc2Cl)CC1)c1ccc(O)c(O)c1`, which inhibition is on record?
A: The inhibition was 39.9% (active).

Q: With `NC(=O)NC(=O)C(OC(=O)CCNS(=O)(=O)c1ccccc1)c1ccccc1` (centres undefined) as the molecule, how does the inhibition read?
A: Its inhibition is 36.7% (active).

Q: Which inhibition does the source give for `CCCc1c(C)nc2scc(-c3ccc(Cl)cc3)n2c1=O` here?
A: The inhibition was 0.07%.

Q: For `COc1ccc(S(=O)(=O)Nc2ccccc2C(=O)N2CCCC2)cc1C`, which inhibition is on record?
A: The inhibition was 1.39%.

Q: For `COc1ccc2nc(-c3ccccn3)ccc2c1`, which inhibition is on record?
A: Its inhibition is 4.04%.

Q: For `CC(C)=C1SC(N2CCN(c3cccc(C)c3)CC2)=NC1=O`, which inhibition is on record?
A: Its inhibition is -3.36%.

Q: With `Oc1ccc(-c2nc3ccccc3nc2-c2ccc(O)cc2O)c(O)c1` as the molecule, how does the inhibition read?
A: The inhibition was -7.06%.

Q: With `CCOC(=O)C(=Cc1ccccc1)C(=O)c1ccccc1` as the molecule, how does the inhibition read?
A: Its inhibition is -10%.

Q: How did the inhibition turn out when `COc1ccc(OC)c(Nc2nc(-c3ccc(O)c(O)c3)cs2)c1` was run?
A: Its inhibition is 64.3% (active).

Q: For `COCOCCn1cc(CN2CCS(=O)(=O)N(Cc3ccc(-c4cccc(N(C)C)c4)cc3)C(CC(C)C)C2=O)nn1` (centres undefined), which inhibition is on record?
A: Its inhibition is 1.08%.

Q: `O=C(c1ccccc1)N1CCN(c2cc(-c3ccccc3)nc3cc(-c4cccc(Cl)c4)nn23)CC1` was tested. Which inhibition did it give?
A: The inhibition was -11.5%.

Q: With `CNC(=O)c1ccc(CN(C)C(=O)c2cc(C3CC3)nc3c2cnn3C(C)C)cc1` as the molecule, how does the inhibition read?
A: The inhibition was -4.2%.

Q: `N#C/C(=C\c1ccc(O)c(O)c1)C(=O)NCc1ccccc1` was tested. Which inhibition did it give?
A: Its inhibition is 59.1% (active).

Q: Which inhibition does the source give for `COc1cccc(OC)c1C(=O)Nc1nnc(C(C)C)s1` here?
A: The inhibition was -2.63%.

Q: `CC1(c2cccc(N)c2)OCCO1` was tested. Which inhibition did it give?
A: The inhibition was 4.7%.

Q: Which inhibition does the source give for `CC(OC(=O)c1ccc(NC(=O)CC#N)cc1)C(=O)Nc1ccc(S(=O)(=O)N2CCCC2)cc1` (centres undefined) here?
A: The inhibition was -20%.

Q: How did the inhibition turn out when `N#CC1(Nc2ccc3c4c(cccc24)CC3)CCCCC1` was run?
A: Its inhibition is 33.2%.

Q: `c1ccc(CNCc2ccc(CNCc3ccccc3)cc2)cc1` was tested. Which inhibition did it give?
A: Its inhibition is 2.32%.

Q: Which inhibition does the source give for `CC(C)CCC(=O)Nc1cc(S(=O)(=O)N2CCOCC2)ccc1N1CCCC1` here?
A: Its inhibition is -0.61%.

Q: With `Cc1cc(-c2csc(N)n2)c(C)n1-c1ccccc1` as the molecule, how does the inhibition read?
A: The inhibition was 52.5% (active).

Q: With `COc1ccccc1-c1nc(C(F)(F)F)c(OC)o1` as the molecule, how does the inhibition read?
A: Its inhibition is -5.12%.

Q: How did the inhibition turn out when `O=C(COC(=O)CCc1c[nH]c2ccccc12)Nc1cccc(Cl)c1` was run?
A: The inhibition was -2.43%.

Q: With `Nc1cccc(OCCCCCOc2cccc(N)c2)c1` as the molecule, how does the inhibition read?
A: Its inhibition is 3.94%.

Q: With `Cc1cc(C(=O)OCC(=O)N2c3ccccc3NC(=O)C2(C)C)c(C)n1-c1ccccc1` as the molecule, how does the inhibition read?
A: The inhibition was -25.2%.
